Records with an inconclusive call do not appear. Calls of active or inactive are those of the source. The calls were made as follows, unless noted: active = hit-call score of the fitted dose curve at least 0.9, where 1 is the maximum; inconclusive = response in the unintended direction; inactive = score below 0.9.
Assays:
[1] = biological target: T1, Thyroid hormone receptor alpha (Rattus norvegicus) + Thyroid hormone receptor beta (Rattus norvegicus) (UniProt P18113+P63059); assay: TOX21_TR_LUC_GH3_Antagonist_Followup: Tox21 GH3 Thyroid Hormone Receptor Antagonism Luciferase Follow-Up Assay (AID 2283942)
How it was run: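 Confirmatory qHTS, antagonist mode: T3 (1.0 nM final) + test cpd, 15 conc, 92 uM–5nM final, GH3 rat pituitary line, 24 h, 37C. Luc reporter, RLU vs DMSO.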

THRA (gene 7067) [2] = biological target: THRA (gene 7067) (UniProt P10827); assay: TOX21_TRA_COA_Antagonist_Followup_ratio: Tox21 Thyroid Hormone Receptor alpha Antagonism through Coactivator Recruitment Follow-Up Assay, Ratio (AID 2283953)
How it was run: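 520:495 nm emission ratio (excitation 340 nm) reports fluorescein-SRC-2 peptide recruitment to GST-TRα LBD by TR-FRET with Tb anti-GST antibody. Values were normalized to DMSO (0%) and T3 control wells (100%); loss of signal indicated antagonism.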

THRB (gene 7068) [3] = biological target: THRB (gene 7068) (UniProt P10828); assay: TOX21_TRB_BLA_Antagonist_Followup_ratio: Tox21 Thyroid Hormone Receptor beta Antagonism Beta-lactamase (BLA) Follow-Up Assay, Ratio (AID 2283958)
How it was run: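 HEK293T TRb-bla (GAL4 DBD + hTRβ LBD), 2% cs-FBS phenol red-free DMEM, 5 h attach; cpds 11-pt triplicate, 18 h 37C; CCF4-AM 2 h RT; 460/530 ratio vs DMSO; CellTiter-Glo viability same wells.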

[4] = TOX21_TRB_BLA_Antagonist_Followup_viability: Viability Assessment in the Tox21 Thyroid Hormone Receptor beta Antagonism Beta-lactamase (BLA) Follow-Up Assay (AID 2283961)
How it was run: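 ATP-based CellTiter-Glo luminescence (30 min, room temperature) run in the same wells as the TRβ-bla readout. Cells: GeneBLAzer HEK293T expressing GAL4-TRβ LBD, exposed 18 h at 37C to compounds at 11 concentrations in triplicate, stripped-serum medium.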

THRB (gene 7068) [5] = biological target: THRB (gene 7068) (UniProt P10828); assay: TOX21_TRB_COA_Antagonist_Followup_ratio: Tox21 Thyroid Hormone Receptor beta Antagonism through Coactivator Recruitment Follow-Up Assay, Ratio (AID 2283967)
How it was run: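 Test compound was incubated with 5.0 nM GST-TRβ LBD in 0.10% BSA. Then 200 nM fluorescein-SRC-2 peptide and 2 nM terbium anti-GST antibody were added. TR-FRET (520:495 nm) was measured and normalized to DMSO and T3 controls.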

[6] = biological target: Retinoic acid receptor RXR-alpha (Homo sapiens) (UniProt P19793); assay: TOX21_TR_RXR_BLA_Antagonist_Followup_ratio: Tox21 Thyroid Hormone Receptor beta Retinoid X Receptor alpha (RXRa) Antagonism Beta-lactamase (BLA) Follow-Up Assay, Ratio (AID 2283972)
How it was run: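 After 5 h attachment at 37C, HEK293T RXRa-bla cells (2,500/well, 2% charcoal-stripped FBS, no phenol red) received compounds at 11 concentrations in triplicate for 16 h. Beta-lactamase read as 460:530 nm ratio after 2 h RT substrate loading.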

THRA (gene 7067) [7] = biological target: THRA (gene 7067) (UniProt P10827); assay: TOX21_TRA_COA_Agonist_Followup_ratio: Tox21 Thyroid Hormone Receptor alpha Agonism through Coactivator Recruitment Follow-Up Assay, Ratio (AID 2283948; active = hit-call score of the fitted dose curve at least 0.9, where 1 is the maximum; inactive = score below 0.9)
How it was run: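 Cell-free TR-FRET coactivator recruitment: GST-tagged TRα LBD (2.5 nM) with 0.10% BSA was incubated with compound, then fluorescein-SRC-2 peptide (200 nM) and Tb-anti-GST antibody (2 nM) added. 520:495 nm ratio normalized to DMSO (0%) and T3 (100%).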

THRB (gene 7068) [8] = biological target: THRB (gene 7068) (UniProt P10828); assay: TOX21_TRB_BLA_Agonist_Followup_ratio: Tox21 Thyroid Hormone Receptor beta Agonism Beta-lactamase (BLA) Follow-Up Assay, Ratio (AID 2283954)
How it was run: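 Human TRβ LBD–GAL4 DBD fusion in GeneBLAzer UAS-bla HEK293T cells; 11 concentrations in triplicate, 18 h at 37°C/5% CO2, T3 as agonist control. CCF4-AM substrate 2 h at room temperature; 460:530 nm ratio fitted for gain of signal versus DMSO.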

THRB (gene 7068) [9] = biological target: THRB (gene 7068) (UniProt P10828); assay: TOX21_TRB_COA_Agonist_Followup_ratio: Tox21 Thyroid Hormone Receptor beta Agonism through Coactivator Recruitment Follow-Up Assay, Ratio (AID 2283963; active = hit-call score of the fitted dose curve at least 0.9, where 1 is the maximum; inactive = score below 0.9)
How it was run: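 Cell-free TR-FRET coactivator recruitment: GST-tagged TRβ LBD (5.0 nM) with 0.10% BSA incubated with compound, then fluorescein-SRC-2 peptide (200 nM) and Tb-anti-GST antibody (2 nM) added. 520:495 nm ratio normalized to DMSO (0%) and T3 (100%).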

[10] = biological target: Retinoic acid receptor RXR-alpha (Homo sapiens) (UniProt P19793); assay: TOX21_TR_RXR_BLA_Agonist_Followup_ratio: Tox21 Thyroid Hormone Receptor beta Retinoid X Receptor alpha (RXRa) Agonism Beta-lactamase (BLA) Follow-Up Assay, Ratio (AID 2283968)
How it was run: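 HEK293T RXRa-bla, qHTS; cpd 11-pt conc. in triplicate, 16 h 37C/5% CO2; CCF4-AM 2 h RT; ratio 460:530 nm; agonist direction vs DMSO; 9-cis retinoic acid as positive control.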

[11] = TOX21_TR_RXR_BLA_Agonist_Followup_viability: Viability Assessment in the Tox21 Thyroid Hormone Receptor beta Retinoid X Receptor alpha (RXRa) Agonism Beta-lactamase (BLA) Follow-Up Assay (AID 2283970)
How it was run: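 Cells: HEK293T RXRa-UAS-bla, 2,500/well; medium phenol red-free DMEM + 2% charcoal-stripped FBS; 16h, 37C/5% CO2; qHTS concentration series. Read: CellTiter-Glo luminescence (ATP); bidirectional fit, DMSO = baseline.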

[12] = TOX21_PR_BLA_Followup_Antagonist_viability: Viability Assessment in the Tox21 HEK293 Progesterone Receptor (PR) Antagonism Beta-lactamase Follow-Up Assay (AID 2283936);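 also: hits lower the luminescence signal meaning cytotoxicity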
How it was run: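 PR-UAS-bla HEK293T cells (3,000/well, 2% charcoal-stripped FBS) given compound plus R5020 agonist, 16 h at 37C. CellTiter-Glo added after bla read, 30 min at room temperature; luminescence loss indicates cytotoxicity.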

[13] = TOX21_PR_LUC_Followup_Antagonist_viability: Viability Assessment in the Tox21 HEK293 Progesterone Receptor (PR) Antagonism Luciferase Follow-Up Assay (AID 2283940)
How it was run: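 Multiplexed viability counter-screen: after 5 days in charcoal-stripped-FBS medium, HEK293-PR-A-luc cells are plated, pinned with DMSO-dissolved compounds for 16 h at 37C, and ATP content is quantified luminescently via CellTiter-Glo.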

[14] = TOX21_PR_LUC_Followup_Agonist_viability: Viability Assessment in the Tox21 HEK293 Progesterone Receptor (PR) Agonism Luciferase Follow-Up Assay (AID 2283941);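 also: loss of signal means cytotoxicity so actives lower viability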
How it was run: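 Cells were kept 5 days in charcoal-stripped serum medium before plating HEK293-PR-A-luc at 3,000 cells/well. After 5 h they received DMSO-dissolved compound and incubated 16 h at 37C. Viability was taken from CellTiter-Glo ATP luminescence.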

[15] = TOX21_PR_BLA_Followup_Agonist_viability: Viability Assessment in the Tox21 HEK293 Progesterone Receptor (PR) Agonism Beta-lactamase Follow-Up Assay (AID 2283935);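 also: cells exposed to compound for 16 hr at 37 °C; signal loss means lower viability so actives are cytotoxic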
How it was run: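 HEK293T PR-UAS-bla, 3,000 cells/well, 2% CS-FBS; 6 hr pre-incubation; cpd in DMSO, 16 hr 37C; LiveBLAzer 2 hr RT, then CellTiter-Glo 30 min RT, luminescence. Decrease = lost viability.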

PGR (gene 5241) = PGR (gene 5241) (UniProt P06401); assay: TOX21_PR_LUC_Followup_Antagonist: Tox21 HEK293 Progesterone Receptor (PR) Antagonism Luciferase Follow-Up Assay (AID 2283938);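 also: curve fitted upward as signal gain over DMSO baseline despite antagonist label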
How it was run: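 Luminescence from ONE-Glo was measured 30 min after reagent addition, following 16 h exposure of HEK293-PR-A-luc cells (3,000/well, plated 5 h earlier) to DMSO-dissolved compounds at 37C; DMSO served as baseline.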

[16] = CCTE_Harrill_HTTr_Viability_DMEM_6hr: (Pilot) CCTE's 6-hour Cell Viability Assessment for the High-Throughput Transcriptomics (HTTr) Platform, in MCF-7 cells cultured in DMEM + 10% fetal bovine serum, Harrill Lab (AID 2283973; active = hit-call score of the fitted dose curve at least 0.9, where 1 is the maximum; inactive = score below 0.9)
How it was run: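 MCF-7 cells in DMEM + 10% FBS, eight-point dilution series, 6 h exposure. Membrane integrity by propidium iodide exclusion with high-content imaging; bidirectional fit versus DMSO.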

[17] = CCTE_Harrill_HTTr_Viability_DMEM_12hr: (Pilot) CCTE's 12-hour Cell Viability Assessment for the High-Throughput Transcriptomics (HTTr) Platform, in MCF-7 cells cultured in DMEM + 10% fetal bovine serum, Harrill Lab (AID 2283974; active = hit-call score of the fitted dose curve at least 0.9, where 1 is the maximum; inactive = score below 0.9)
How it was run: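 MCF-7 cells in DMEM + 10% FBS exposed 12 h to an eight-point dilution series; membrane integrity scored by propidium iodide exclusion with high-content imaging, bidirectional fitting versus DMSO.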

[18] = CCTE_Harrill_HTTr_Viability_DMEM_24hr: (Pilot) CCTE's 24-hour Cell Viability Assessment for the High-Throughput Transcriptomics (HTTr) Platform, in MCF-7 cells cultured in DMEM + 10% fetal bovine serum, Harrill Lab (AID 2283975; active = hit-call score of the fitted dose curve at least 0.9, where 1 is the maximum; inactive = score below 0.9)
How it was run: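 MCF-7 cells in DMEM with 10% FBS exposed for 24 hours to an eight-point dilution series. Membrane integrity by propidium iodide exclusion with high content imaging; bidirectional fit against DMSO.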

[19] = biological target: T1, Thyroid hormone receptor alpha (Rattus norvegicus) + Thyroid hormone receptor beta (Rattus norvegicus); assay: TOX21_TR_LUC_GH3_Agonist_Followup: Tox21 GH3 Thyroid Hormone Receptor Agonism Luciferase Follow-Up Assay (AID 2283939)
How it was run: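 Rat GH3 cells (1,500/well) in serum-free assay medium, treated with 15-point series, 92 uM to 5 nM final, for 24 h at 37C. Luciferase via ONE-Glo luminescence; gain of signal fitted against DMSO, T3 positive control.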

Measured: AC50

Sequence of THRB (gene 7068) (P10828 whole entry, looked up, the tested form may be a part): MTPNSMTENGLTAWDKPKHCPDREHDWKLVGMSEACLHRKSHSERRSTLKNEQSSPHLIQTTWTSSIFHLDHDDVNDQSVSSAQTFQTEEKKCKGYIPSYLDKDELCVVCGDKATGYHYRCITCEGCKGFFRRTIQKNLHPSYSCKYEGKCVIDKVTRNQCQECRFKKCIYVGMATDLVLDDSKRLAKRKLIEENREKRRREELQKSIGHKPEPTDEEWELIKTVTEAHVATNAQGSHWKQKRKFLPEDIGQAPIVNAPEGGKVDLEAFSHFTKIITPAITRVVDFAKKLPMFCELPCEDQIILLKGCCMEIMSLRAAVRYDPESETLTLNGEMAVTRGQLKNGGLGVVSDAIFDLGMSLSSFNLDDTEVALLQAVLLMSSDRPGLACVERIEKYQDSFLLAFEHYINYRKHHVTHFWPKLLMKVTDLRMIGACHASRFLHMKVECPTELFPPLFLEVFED
Sequence of Retinoic acid receptor RXR-alpha (Homo sapiens) (P19793 whole entry, looked up): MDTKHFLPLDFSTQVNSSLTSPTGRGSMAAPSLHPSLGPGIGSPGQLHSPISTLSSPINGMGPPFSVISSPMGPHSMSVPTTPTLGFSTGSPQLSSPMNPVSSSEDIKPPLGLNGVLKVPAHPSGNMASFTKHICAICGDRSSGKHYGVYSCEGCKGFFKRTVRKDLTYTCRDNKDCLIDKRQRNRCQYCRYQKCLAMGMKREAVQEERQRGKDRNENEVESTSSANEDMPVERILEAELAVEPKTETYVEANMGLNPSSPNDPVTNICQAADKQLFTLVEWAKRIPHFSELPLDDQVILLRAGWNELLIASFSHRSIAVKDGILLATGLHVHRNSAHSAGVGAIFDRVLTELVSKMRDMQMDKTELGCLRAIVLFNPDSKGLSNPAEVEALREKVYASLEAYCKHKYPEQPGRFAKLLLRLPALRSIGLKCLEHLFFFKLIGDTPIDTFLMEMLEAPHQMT
Sequence of THRA (gene 7067) (P10827 whole entry, looked up, the tested form may be a part): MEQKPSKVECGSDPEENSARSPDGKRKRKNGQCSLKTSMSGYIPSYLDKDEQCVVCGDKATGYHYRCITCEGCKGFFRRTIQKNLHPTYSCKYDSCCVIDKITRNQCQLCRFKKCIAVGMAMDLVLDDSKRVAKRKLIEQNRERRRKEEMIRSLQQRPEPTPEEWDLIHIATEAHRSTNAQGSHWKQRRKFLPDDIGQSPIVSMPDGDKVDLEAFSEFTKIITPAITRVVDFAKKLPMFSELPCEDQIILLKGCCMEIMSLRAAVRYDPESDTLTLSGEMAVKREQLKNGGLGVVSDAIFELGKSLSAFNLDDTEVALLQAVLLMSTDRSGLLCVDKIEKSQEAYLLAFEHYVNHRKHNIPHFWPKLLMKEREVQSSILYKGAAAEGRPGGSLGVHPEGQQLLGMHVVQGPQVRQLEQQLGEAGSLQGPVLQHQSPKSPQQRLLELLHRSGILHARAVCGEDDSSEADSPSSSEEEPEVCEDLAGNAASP
T1 sequence (P63059 whole entry, looked up): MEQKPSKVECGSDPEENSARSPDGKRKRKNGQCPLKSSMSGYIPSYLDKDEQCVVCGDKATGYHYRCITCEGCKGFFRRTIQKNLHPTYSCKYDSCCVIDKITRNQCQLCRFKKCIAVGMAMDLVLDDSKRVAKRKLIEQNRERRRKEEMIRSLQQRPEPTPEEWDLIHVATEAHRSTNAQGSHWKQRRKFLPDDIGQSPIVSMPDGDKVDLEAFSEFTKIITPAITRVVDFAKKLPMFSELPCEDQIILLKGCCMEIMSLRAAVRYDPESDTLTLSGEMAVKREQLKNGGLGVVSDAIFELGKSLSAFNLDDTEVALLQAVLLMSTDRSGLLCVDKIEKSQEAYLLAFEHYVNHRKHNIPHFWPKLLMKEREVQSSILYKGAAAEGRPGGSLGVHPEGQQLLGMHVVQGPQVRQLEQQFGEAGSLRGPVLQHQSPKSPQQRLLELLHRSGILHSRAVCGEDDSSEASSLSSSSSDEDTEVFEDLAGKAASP
T1 sequence (P18113 whole entry, looked up): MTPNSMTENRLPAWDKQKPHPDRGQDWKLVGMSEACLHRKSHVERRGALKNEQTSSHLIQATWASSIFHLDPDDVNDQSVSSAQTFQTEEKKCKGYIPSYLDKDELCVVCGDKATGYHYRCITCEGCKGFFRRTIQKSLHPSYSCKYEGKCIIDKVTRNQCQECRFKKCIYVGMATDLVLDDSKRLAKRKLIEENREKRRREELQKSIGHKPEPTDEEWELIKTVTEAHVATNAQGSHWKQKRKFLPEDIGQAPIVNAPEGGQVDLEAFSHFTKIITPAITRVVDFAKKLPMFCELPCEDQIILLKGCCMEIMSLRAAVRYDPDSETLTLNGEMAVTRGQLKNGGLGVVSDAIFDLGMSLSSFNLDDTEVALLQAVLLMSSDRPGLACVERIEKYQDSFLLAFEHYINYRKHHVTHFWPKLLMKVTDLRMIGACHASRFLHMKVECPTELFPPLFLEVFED
Sequence of PGR (gene 5241) (P06401 whole entry, looked up): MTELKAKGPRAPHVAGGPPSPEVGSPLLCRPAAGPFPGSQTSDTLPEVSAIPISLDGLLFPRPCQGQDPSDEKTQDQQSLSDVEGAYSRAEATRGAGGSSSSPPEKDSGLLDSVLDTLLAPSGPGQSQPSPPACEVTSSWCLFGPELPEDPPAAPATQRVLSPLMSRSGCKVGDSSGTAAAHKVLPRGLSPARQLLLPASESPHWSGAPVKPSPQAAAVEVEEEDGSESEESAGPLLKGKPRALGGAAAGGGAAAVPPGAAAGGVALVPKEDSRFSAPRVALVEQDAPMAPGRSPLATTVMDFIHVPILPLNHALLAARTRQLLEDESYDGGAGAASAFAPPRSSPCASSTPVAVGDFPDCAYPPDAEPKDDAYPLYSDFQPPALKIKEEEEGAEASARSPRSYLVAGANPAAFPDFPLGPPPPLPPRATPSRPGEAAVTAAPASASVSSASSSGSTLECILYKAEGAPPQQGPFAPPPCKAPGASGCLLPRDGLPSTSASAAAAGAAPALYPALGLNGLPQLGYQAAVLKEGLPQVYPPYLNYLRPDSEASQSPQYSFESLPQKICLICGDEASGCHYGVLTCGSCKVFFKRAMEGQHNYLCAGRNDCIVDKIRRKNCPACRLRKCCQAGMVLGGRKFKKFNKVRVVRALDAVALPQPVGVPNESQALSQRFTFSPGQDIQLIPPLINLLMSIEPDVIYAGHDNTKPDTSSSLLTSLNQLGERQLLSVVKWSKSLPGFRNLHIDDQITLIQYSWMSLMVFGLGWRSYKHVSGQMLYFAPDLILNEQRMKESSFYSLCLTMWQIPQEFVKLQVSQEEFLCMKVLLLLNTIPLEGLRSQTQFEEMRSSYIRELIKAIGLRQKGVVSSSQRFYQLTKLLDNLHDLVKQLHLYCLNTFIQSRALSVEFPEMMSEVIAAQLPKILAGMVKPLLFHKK

Cc1nccn1-c1ccc(Sc2cccc(C3(C(N)=O)CCOCC3)c2)cc1
active: [1] 32.9 µM | THRB (gene 7068) [3] 21.5 µM
inactive: THRA (gene 7067) [2] | [4] | THRB (gene 7068) [5] | [6]

COc1cc2c(c(OC)c1OC)-c1ccc(OC)c(=O)cc1[C@@H](NC(C)=O)CC2
inactive: [1] | [4] | THRB (gene 7068) [5] | [6]
active: THRB (gene 7068) [3] 0.0894 µM

O=c1[nH]cnc2c1ncn2[C@H]1CC[C@@H](CO)O1
inactive: THRA (gene 7067) [7] | THRB (gene 7068) [9] | [10] | [11]
active: THRB (gene 7068) [8] 9.78 µM

NC(=O)N(O)[C@@H]1COc2cc(OCc3ccccc3)ccc21
inactive: [12] | [13] | [14]

CC(C)C(=O)Nc1ccc([N+](=O)[O-])c(C(F)(F)F)c1
inactive: [15] | [12] | PGR (gene 5241) | [13] | [14] | [16] | [17] | [18]

Cn1c(=O)c2[nH]cnc2n(C)c1=O
inactive: [19] | THRA (gene 7067) [7] | THRB (gene 7068) [8] | THRB (gene 7068) [9] | [10] | [11]

Nc1ccn([C@@H]2O[C@H](CO)[C@@H](O)[C@@H]2O)c(=O)n1
inactive: [1] | [4] | THRB (gene 7068) [5]

— PubChem BioAssay (EPA / NIEHS)
